From PubChem BioAssay (Tox21)
Records with an inconclusive call do not appear. Activity calls are given as the source filed them. Unless noted, calls come from the whole dose curve; as a rule, active = well fitted curve in the direction sought with a large enough effect in the repeat runs; inconclusive = weak or mixed curves; inactive = no such curve, though single readings can be large; an effect the other way counts as inactive or inconclusive.

Legend:
[1] = qHTS assay to identify small molecule antagonists of the glucocorticoid receptor (GR) signaling pathway - cell viability counter screen (AID 720693); note: nearly all actives have a fitted effect of over 55% in size
[2] = qHTS assay for identifying genotoxic compounds that show differential cytotoxicity against isogenic chicken DT40 cell lines with known DNA damage response pathways - wild type cell line (AID 743012); note: nearly all actives have a fitted effect of over 60% in size; note: potency is the fitted concentration of half-maximal effect
How it was run: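 Using parental DT40 (300 cells/well), compounds delivered in DMSO incubate 40 h at 37 C/5% CO2. CellTiter-Glo reagent then stands 30 min at room temperature, and luminescence gives cell viability.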

[3] = qHTS assay for identifying genotoxic compounds that show differential cytotoxicity against isogenic chicken DT40 cell lines with known DNA damage response pathways - Rad54/Ku70 mutant cell line (AID 743015); note: nearly all actives have a fitted effect of over 60% in size
[4] = qHTS assay to identify small molecule antagonists of the androgen receptor (AR) signaling pathway - cell viability counter screen (AID 743033; note: nearly all actives have a fitted effect of over 45% in size)
[5] = qHTS assay to identify small molecule antagonists of the androgen receptor (AR) signaling pathway using the MDA cell line - cell viability counter screen (AID 743041; note: nearly all actives have a fitted effect of over 45% in size)
How it was run: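 R1881-driven MDA-kb2 AR-luc cells, 3,000/well, were dosed with library compounds for 16 h; cell health came from CellTiter-Fluor fluorescence in the reporter wells.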

[6] = qHTS assay to identify small molecule antagonists of the thyroid receptor (TR) signaling pathway - cell viability counter screen (AID 743064); note: nearly all actives have a fitted effect of over 50% in size
How it was run: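 Fluorescence from CellTiter-Fluor, added after 23.5 h exposure at 37 °C, reported viability of GH3.TRE-Luc cells co-treated with compound and 1 nM T3. Measured in the same wells as the luciferase TR readout.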

[7] = qHTS assay to identify small molecule antagonists of the thyroid receptor (TR) signaling pathway (AID 743065); note: series mostly up to about 70 µM; nearly all actives have a fitted effect of over 55% in size
How it was run: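 Antagonism measured as loss of luciferase signal in GH3 cells stably carrying a TRE-luciferase reporter, co-treated with compound and T3 (1 nM final) for 23.5 h at 37 C. Viability was read in the same well by CellTiter-Fluor.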

[8] = system: thyroid hormone receptor (rat, GH3 cells); assay: qHTS assay to identify small molecule agonists of the thyroid receptor (TR) signaling pathway (AID 743066; calls by dose curve)
[9] = biological target: Estrogen receptor (Homo sapiens) (UniProt P03372); assay: qHTS assay to identify small molecule antagonists of the estrogen receptor alpha (ER-alpha) signaling pathway (AID 743069; active = well fitted curve in the direction sought with a large enough effect in the signal ratio in the repeat runs, not every such curve was filed as active; the % refers to the signal ratio)
Sequence of Estrogen receptor (Homo sapiens) (P03372 whole entry, looked up): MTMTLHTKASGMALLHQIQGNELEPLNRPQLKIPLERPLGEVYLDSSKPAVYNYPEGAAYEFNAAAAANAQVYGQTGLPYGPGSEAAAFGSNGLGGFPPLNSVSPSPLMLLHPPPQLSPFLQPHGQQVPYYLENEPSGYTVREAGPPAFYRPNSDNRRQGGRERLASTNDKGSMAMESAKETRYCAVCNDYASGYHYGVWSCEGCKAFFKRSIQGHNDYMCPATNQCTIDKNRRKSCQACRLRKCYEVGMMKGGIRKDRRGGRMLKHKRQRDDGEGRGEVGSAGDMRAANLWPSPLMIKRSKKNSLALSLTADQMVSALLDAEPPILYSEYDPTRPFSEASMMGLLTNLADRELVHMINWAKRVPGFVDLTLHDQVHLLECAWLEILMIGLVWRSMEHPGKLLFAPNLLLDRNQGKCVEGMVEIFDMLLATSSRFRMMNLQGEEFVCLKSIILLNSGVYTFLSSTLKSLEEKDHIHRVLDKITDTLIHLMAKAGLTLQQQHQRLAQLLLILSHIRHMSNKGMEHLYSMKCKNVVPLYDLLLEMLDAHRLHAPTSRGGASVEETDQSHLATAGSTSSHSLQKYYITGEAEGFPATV
How it was run: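 Compound effects are measured against 17beta-estradiol stimulation in HEK293 cells with a UAS-controlled beta-lactamase reporter for ER-alpha. Exposure lasts 18 hr at 37C; LiveBLAzer B/G FRET substrate follows for 2 hr at room temperature.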

[10] = qHTS assay to identify small molecule antagonists of the estrogen receptor alpha (ER-alpha) signaling pathway - cell viability counter screen (AID 743074; calls by dose curve;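 note: HEK293 cells carrying ER-alpha-UAS-bla reporter stimulated with 17beta-estradiol; nearly all actives have a fitted effect of over 45% in size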)
[11] = biological target: Estrogen receptor (Homo sapiens) (UniProt P03372); assay: qHTS assay to identify small molecule agonists of the estrogen receptor alpha (ER-alpha) signaling pathway (AID 743075; calls by dose curve)
[12] = biological target: Estrogen receptor (Homo sapiens) (UniProt P03372); assay: qHTS assay to identify small molecule agonists of the estrogen receptor alpha (ER-alpha) signaling pathway using the BG1 cell line (AID 743079); note: nearly all actives have a fitted effect of over 20% in size; note: potency is the fitted concentration of half-maximal effect
[13] = qHTS assay to identify small molecule antagonists of the estrogen receptor alpha (ER-alpha) signaling pathway using the BG1 cell line (AID 743080; calls by dose curve;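 note: BG1 cells stimulated with 17beta-estradiol alongside compound; series mostly up to about 70 µM; nearly all actives have a fitted effect of over 25% in size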)
How it was run: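 Luciferase inhibition measured with ONE-Glo after 30 min at RT in BG1Luc4E2 cells given test compounds and 17beta-estradiol for 21.5 h at 37 C; CellTiter-Fluor viability read in the same wells beforehand.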

Aromatase (Homo sapiens) = Aromatase (Homo sapiens) (UniProt P11511); assay: qHTS assay to identify aromatase inhibitors (AID 743083); note: series mostly up to about 70 µM; nearly all actives have a fitted effect of over 55% in size
Sequence of Aromatase (Homo sapiens) (P11511 whole entry, looked up): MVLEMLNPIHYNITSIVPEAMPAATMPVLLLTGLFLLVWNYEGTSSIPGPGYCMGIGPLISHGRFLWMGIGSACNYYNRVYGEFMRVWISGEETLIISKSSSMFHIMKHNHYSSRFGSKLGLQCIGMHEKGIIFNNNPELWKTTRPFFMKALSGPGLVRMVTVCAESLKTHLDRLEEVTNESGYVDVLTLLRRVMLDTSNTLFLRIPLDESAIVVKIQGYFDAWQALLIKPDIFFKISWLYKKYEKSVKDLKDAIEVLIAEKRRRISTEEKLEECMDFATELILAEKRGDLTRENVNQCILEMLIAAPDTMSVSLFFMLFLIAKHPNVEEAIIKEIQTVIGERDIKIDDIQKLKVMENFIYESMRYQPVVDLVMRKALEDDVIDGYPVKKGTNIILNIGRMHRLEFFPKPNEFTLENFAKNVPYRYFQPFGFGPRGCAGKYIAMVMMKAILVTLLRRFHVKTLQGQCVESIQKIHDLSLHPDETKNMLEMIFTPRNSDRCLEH

[14] = qHTS assay for identifying genotoxic compounds that show differential cytotoxicity against isogenic chicken DT40 cell lines with known DNA damage response pathways - Rev3 mutant cell line (AID 743014); note: nearly all actives have a fitted effect of over 55% in size
[15] = biological target: Androgen receptor (Homo sapiens) (UniProt P10275); assay: qHTS assay to identify small molecule agonists of the androgen receptor (AR) signaling pathway (AID 743036; active = well fitted activation curve with a large enough effect in the signal ratio in the repeat runs, with a control signal flat, not every such curve was filed as active; the % refers to the signal ratio)
Sequence of Androgen receptor (Homo sapiens) (P10275 whole entry, looked up): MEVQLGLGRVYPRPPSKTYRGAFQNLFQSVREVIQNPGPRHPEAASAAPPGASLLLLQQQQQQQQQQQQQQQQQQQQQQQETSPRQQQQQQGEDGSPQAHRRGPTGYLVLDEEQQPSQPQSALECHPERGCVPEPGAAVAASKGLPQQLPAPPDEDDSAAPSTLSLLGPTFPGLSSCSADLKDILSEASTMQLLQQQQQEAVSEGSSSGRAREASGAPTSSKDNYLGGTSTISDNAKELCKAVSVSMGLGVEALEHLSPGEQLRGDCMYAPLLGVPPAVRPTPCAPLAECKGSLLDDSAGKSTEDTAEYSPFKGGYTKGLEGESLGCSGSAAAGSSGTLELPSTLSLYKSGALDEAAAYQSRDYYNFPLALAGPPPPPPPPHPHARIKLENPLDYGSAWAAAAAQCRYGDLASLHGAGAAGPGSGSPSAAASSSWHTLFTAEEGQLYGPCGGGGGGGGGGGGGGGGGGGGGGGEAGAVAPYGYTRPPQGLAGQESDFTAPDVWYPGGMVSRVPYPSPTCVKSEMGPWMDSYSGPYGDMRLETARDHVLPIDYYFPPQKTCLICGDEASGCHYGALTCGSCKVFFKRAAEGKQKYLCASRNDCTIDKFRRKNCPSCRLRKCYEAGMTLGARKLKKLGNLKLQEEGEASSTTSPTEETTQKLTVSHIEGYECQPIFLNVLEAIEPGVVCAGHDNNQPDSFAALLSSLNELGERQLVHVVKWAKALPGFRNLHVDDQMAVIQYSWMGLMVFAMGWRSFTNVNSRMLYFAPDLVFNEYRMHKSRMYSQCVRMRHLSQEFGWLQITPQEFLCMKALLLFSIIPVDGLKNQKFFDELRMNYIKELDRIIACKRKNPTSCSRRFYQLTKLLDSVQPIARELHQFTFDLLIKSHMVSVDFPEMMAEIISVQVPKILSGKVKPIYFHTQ
How it was run: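 Fluorescence from a beta-lactamase FRET substrate served as read-out in AR-UAS-bla GripTite HEK293 cells. Cells were treated with DMSO-dissolved compounds for 16 h at 37C, then with LiveBLAzer B/G substrate for 2 h at room temperature.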

[16] = biological target: Androgen receptor (Homo sapiens) (UniProt P10275); assay: qHTS assay to identify small molecule agonists of the androgen receptor (AR) signaling pathway using the MDA cell line (AID 743040; note: nearly all actives have a fitted effect of over 20% in size)
How it was run: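 After a 5 h incubation at 37C and 0% CO2, MDA-kb2 reporter cells were dosed with compounds in DMSO and kept 16 h under the same conditions. Luciferase activity was then read as luminescence with ONE-Glo.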

[17] = biological target: Androgen receptor (Homo sapiens) (UniProt P10275); assay: qHTS assay to identify small molecule antagonists of the androgen receptor (AR) signaling pathway using the MDA cell line (AID 743042; note: nearly all actives have a fitted effect of over 55% in size)
How it was run: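 Antagonist mode: compounds plus R1881 agonist added to MDA-kb2 AR-luc cells, incubated 16 h at 37C. Luciferase reporter luminescence quantified, with multiplexed CellTiter-Fluor readout for cell viability.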

[18] = qHTS assay to identify small molecule antagonists of the estrogen receptor alpha (ER-alpha) signaling pathway using the BG1 cell line - cell viability counter screen (AID 743081);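 note: compound given together with 17beta-estradiol as the ER stimulus; series mostly up to about 70 µM; nearly all actives have a fitted effect of over 45% in size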
[19] = biological target: Androgen receptor (Homo sapiens) (UniProt P10275); assay: qHTS assay to identify small molecule antagonists of the androgen receptor (AR) signaling pathway (AID 743035; active = well fitted inhibition curve with a large enough effect in the signal ratio in the repeat runs, not every such curve was filed as active; the % refers to the signal ratio)
How it was run: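 Using qHTS, AR-UAS-bla GripTite HEK293 cells received compound, then R1881, and were cultured 16 h at 37C/5% CO2 before a 2 h room-temperature LiveBLAzer B/G FRET substrate step and fluorescence measurement.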

Measured: Potency

CCOC(=O)[C@H](CCc1ccccc1)N[C@@H](C)C(=O)N1C(=O)N(C)C[C@H]1C(=O)O
inactive: [1] | [2] | [3] | [4] | [5] | [6] | [7] | [8] | [9] | [10] | [11] | [12] | [13] | Aromatase (Homo sapiens)

Cc1cc(Cl)c(C)cc1Cl
inactive: [1] | [14] | [3] | [4] | [15] | [16] | [5] | [17] | [6] | [10] | [18] | Aromatase (Homo sapiens)

O=C1c2ccccc2C(=O)N1CCl
inactive: [1] | [2] | [4] | [19] | [15] | [16] | [5] | [17] | [6] | [7] | [8] | [9] | [10] | [11] | [12] | [13] | [18] | Aromatase (Homo sapiens)

CCOC(=O)CC(=O)c1ccccc1
inactive: [1] | [2] | [3] | [4] | [5] | [6] | [7] | [8] | [9] | [10] | [11] | [13] | [18] | Aromatase (Homo sapiens)

O=Cc1ccc(Cl)c(Cl)c1
inactive: [1] | [2] | [3] | [4] | [5] | [7] | [8] | [10] | [18] | Aromatase (Homo sapiens)

CCCCOC(=O)c1ccccc1
active: [12] 34.4 µM
inactive: [1] | [2] | [3] | [4] | [19] | [16] | [5] | [17] | [9] | [10] | [11] | [13] | [18] | Aromatase (Homo sapiens)

CCO[Si](CCCS)(OCC)OCC
inactive: [1] | [2] | [3] | [4] | [5] | [6] | [7] | [8] | [10] | [18] | Aromatase (Homo sapiens)

CC(N)C(=O)OC(C)(C)Cc1ccc(Cl)cc1 (stereo not given)
inactive: [1] | [4] | [5] | [8] | [9] | [10] | [11] | [12] | [13] | [18] | Aromatase (Homo sapiens)
active: [2] 21.1 µM

C=C(C)C(=O)OCCNC(C)(C)C
inactive: [1] | [2] | [3] | [4] | [5] | [6] | [10] | [18] | Aromatase (Homo sapiens)

COP(=O)(OC)OC(c1ccc(Cl)cc1)P(=O)(OC)OC (stereo not given)
inactive: [1] | [2] | [3] | [4] | [5] | [6] | [7] | [8] | [9] | [10] | [11] | [12] | [13] | [18] | Aromatase (Homo sapiens)
